In PubChem BioAssay one finds composite z-score and z-score data, which are given here for 8 compounds.

Activity calls are given as the source filed them.

For experiment [1], the system named is PRMT1 (protein arginine N-methyltransferase 1). Kind of experiment: PRMT1 binders on small-molecule microarrays, primary screen, biochemical, small-molecule microarray, 635 nm fluorescence (AID 1088).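 Also: binding of Prmt1 protein to compounds spotted on small-molecule microarray slides.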 The settings on record: small-molecule microarray binding, higher = more signal.
The nature of experiment [2]: yeast growth modulation, basal conditions, primary screen, YJM789 clinical isolate, OD600, 24 h (AID 1089).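 Also: growth of clinical yeast isolate S. cerevisiae YJM 789 seeded 1000 cells per well; test concentration not given here.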 The settings on record: S. cerevisiae YJM789 growth, higher = more signal, called active from +8 up or from −8 down.
Experiment [3] is described as follows: fission yeast growth modulation, primary screen, strain 972, OD600, 24 h, no modulator (AID 1090).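 Also: basal condition with compound alone and no growth modifier present; test concentration not given here.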 As to conditions: S. pombe 972 growth, higher = more signal, called active from +8 up or from −8 down.
Experiment [4] is described as follows: S. cerevisiae growth modulation with rapamycin, primary screen, strain BY4716, OD600, 96 h (AID 1091). Also: test concentration not given here. The settings on record: higher = more signal, called active from +8 up or from −8 down.
In experiment [5] the target is Torsin-1A-interacting protein 2 (Homo sapiens) (UniProt Q8NFQ8). Kind of experiment: LULL1 binders on small-molecule microarray, primary screen, cell lysate, human LULL1 lysate, 635/667 nm fluorescence (AID 1092).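 Also: probe is lysate of COS7 cells overexpressing human LULL1; score merges per-feature 667 nm fluorescence with signal-to-noise.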 As to conditions: hLULL1 lysate binding, 635 nm fluorescence, higher = more signal.
Torsin-1A-interacting protein 2 (Homo sapiens), sequence (Q8NFQ8 whole entry, looked up): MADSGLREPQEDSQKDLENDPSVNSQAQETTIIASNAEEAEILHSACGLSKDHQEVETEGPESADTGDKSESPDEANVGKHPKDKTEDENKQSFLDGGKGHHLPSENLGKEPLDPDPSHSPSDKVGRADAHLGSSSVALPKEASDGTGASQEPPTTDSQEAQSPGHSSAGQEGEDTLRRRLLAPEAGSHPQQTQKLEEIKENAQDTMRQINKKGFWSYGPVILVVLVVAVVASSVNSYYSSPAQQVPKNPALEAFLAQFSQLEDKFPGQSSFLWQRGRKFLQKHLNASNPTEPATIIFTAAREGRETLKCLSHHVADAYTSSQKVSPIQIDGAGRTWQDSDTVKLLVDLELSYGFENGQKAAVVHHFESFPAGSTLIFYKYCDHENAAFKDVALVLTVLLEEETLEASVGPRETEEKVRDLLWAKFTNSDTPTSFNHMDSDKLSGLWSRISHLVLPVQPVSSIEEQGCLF
Experiment [6] can be described thus: E. coli growth modulation, two-sided OD650, primary screen, E. coli filamentation project, strain DRC41, 24 h (AID 1093).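 Also: MC1000 strain lacking acrAB efflux and sulA so SOS filamentation is blocked; test concentration not given here.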 The settings on record: OD650, 24 h, higher = more signal, called active from +8 up or from −8 down.
Experiment [7] is described as follows: small-molecule microarray binders of probe aLefty2, primary screen, biochemical, biotinylated probe, 635/667 nm fluorescence (AID 1094).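 Also: score merges spot fluorescence near 667 nm with spot signal-to-noise ratio.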 The settings on record: higher = more signal.
Experiment [8] has as its system Noggin (protein binding on small-molecule microarray). Nature of the experiment: Noggin binders on small-molecule microarray, primary screen, biochemical, 635/667 nm fluorescence (AID 1095).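 Also: score merges 667 nm feature fluorescence with signal to noise over triplicate slides.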 As to conditions: 635 nm fluorescence, higher = more signal.
The target in experiment [9] is Neurogenic locus notch homolog protein 3 (Homo sapiens) (UniProt Q9UM47). Kind of experiment: NOTCH3 binders on small-molecule microarray, primary screen, biochemical, 635/667 nm fluorescence (AID 1096). As to conditions: NOTCH3 binding, 635 nm fluorescence, higher = more signal.
Neurogenic locus notch homolog protein 3 (Homo sapiens), sequence (Q9UM47 whole entry, looked up): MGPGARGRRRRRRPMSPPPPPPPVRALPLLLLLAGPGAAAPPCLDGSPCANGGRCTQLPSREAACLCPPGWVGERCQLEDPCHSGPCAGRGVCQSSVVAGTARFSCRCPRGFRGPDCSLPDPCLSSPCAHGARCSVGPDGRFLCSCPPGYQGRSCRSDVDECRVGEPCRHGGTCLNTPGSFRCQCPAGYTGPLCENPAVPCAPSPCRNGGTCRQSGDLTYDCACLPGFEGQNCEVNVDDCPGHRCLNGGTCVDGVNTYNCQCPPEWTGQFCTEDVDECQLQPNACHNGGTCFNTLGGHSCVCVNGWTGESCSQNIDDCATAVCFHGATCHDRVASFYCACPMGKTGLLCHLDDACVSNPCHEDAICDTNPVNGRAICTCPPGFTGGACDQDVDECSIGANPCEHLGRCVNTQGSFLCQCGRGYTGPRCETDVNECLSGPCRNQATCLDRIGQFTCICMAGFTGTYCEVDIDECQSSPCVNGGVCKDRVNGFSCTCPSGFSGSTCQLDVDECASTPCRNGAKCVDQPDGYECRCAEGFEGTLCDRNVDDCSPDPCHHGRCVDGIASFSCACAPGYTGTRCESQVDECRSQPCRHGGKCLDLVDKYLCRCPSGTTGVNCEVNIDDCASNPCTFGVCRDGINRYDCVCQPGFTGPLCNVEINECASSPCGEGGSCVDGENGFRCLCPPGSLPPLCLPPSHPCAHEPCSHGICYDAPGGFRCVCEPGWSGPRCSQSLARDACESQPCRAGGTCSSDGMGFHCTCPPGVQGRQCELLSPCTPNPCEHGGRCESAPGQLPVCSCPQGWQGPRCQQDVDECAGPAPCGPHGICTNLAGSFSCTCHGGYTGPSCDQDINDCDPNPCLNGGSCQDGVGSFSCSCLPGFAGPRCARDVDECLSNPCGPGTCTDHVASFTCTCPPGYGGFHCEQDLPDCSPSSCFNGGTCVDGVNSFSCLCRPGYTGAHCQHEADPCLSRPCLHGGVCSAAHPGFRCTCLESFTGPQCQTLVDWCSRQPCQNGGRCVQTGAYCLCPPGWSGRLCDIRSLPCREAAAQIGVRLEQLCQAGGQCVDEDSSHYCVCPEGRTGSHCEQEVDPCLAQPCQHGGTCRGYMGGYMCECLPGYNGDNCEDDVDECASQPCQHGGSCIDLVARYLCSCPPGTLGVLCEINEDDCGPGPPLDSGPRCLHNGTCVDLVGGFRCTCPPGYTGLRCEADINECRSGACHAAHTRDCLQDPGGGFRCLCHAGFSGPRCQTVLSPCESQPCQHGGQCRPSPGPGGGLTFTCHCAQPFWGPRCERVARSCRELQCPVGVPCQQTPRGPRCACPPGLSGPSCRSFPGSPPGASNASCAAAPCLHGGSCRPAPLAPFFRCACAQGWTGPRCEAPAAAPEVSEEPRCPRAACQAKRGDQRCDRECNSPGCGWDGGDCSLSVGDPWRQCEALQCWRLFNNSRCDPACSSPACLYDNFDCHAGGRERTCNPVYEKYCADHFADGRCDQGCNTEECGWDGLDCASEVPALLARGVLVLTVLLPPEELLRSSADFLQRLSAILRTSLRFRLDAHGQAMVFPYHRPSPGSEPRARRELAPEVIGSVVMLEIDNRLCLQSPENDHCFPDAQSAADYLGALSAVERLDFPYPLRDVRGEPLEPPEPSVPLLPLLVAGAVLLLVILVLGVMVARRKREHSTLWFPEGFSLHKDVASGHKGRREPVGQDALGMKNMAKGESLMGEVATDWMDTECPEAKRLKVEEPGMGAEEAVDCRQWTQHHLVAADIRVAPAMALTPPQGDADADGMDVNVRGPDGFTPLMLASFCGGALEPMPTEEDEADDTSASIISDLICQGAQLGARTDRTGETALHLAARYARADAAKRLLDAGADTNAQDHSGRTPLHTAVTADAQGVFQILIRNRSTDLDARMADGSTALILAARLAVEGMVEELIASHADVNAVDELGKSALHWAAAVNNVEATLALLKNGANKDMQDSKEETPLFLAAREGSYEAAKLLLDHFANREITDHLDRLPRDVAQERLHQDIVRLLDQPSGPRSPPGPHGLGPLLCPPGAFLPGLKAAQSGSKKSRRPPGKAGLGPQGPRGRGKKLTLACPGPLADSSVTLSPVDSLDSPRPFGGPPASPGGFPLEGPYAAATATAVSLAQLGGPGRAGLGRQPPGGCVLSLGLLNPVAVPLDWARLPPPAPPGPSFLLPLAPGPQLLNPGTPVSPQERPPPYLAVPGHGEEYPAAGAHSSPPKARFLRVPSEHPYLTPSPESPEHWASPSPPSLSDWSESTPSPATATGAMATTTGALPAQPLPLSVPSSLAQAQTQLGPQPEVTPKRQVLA
Experiment [10] in a line: small-molecule microarray binders of probe aEGFR, primary screen, biochemical, biotinylated probe, 635/667 nm fluorescence (AID 1097).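 Also: probe is a biotinylated anti-EGFR antibody binding compounds printed on slides; score combines fluorescence near 667 nm and signal to noise of each spot.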 As to conditions: higher = more signal.

Regarding `CC[C@@H](O[Si](C#C[Si](C(C)C)(C(C)C)C(C)C)(C(C)C)C(C)C)c1cn(Cc2cccc(Cl)c2)nn1`, the composite z-score in experiment [1] is 0.869; in experiment [5], -0.0557; in experiment [7], -0.138; in experiment [8] it was 0.523; in experiment [9] it was 0.932; in [10], -0.113. Further, the z-score is 0.978 (inactive) in experiment [2], 0.719 (inactive) in [3], 1.44 (inactive) in experiment [4] and 0.909 (inactive) in [6].
With `CC(C)c1ccc(NN2C(C(O)c3ccccc3)C=CC3C(=O)N(c4ccccc4)C(=O)C32)cc1` (stereo not given), the composite z-score in experiment [1] is 0.787; in experiment [5] it was 2.88; in [7], 0.142; in [8], -0.621; in experiment [9] it was 1.11; in experiment [10] it was 0.198. Moreover, the z-score in [2] was 1.54 (inactive); in [3] it was -0.0469 (inactive); in experiment [4] it was 0.209 (inactive); in experiment [6], -0.213 (inactive).
As to `COc1cccc(C)c1NC(=O)O[C@H]1[C@H](OC(=O)Nc2ccccc2)[C@@H](OC(=O)Nc2ccccc2)[C@@H](OC)O[C@@H]1CO`, the composite z-score was found to be 1.56 in [1]; 3.36 in experiment [5]; 0.0321 in experiment [7]; 0.902 in experiment [8]; 1.12 in experiment [9]; 0.0182 in [10]. The z-score in [2] is 1.52 (inactive); in experiment [3], 0.176 (inactive); in [4] it was 4.1 (inactive); in experiment [6] it was -0.93 (inactive).
`CN(C)CCCC[C@@H]1NC(=O)[C@H]2C[C@@H](C(=O)NCCCCCCNC(=O)CS)[C@@H](c3cccc(OCCO)c3)N2C1=O`: the composite z-score in [1] was -0.174; in [5] it was 0.935; in experiment [7] it was 0.0141; in [8] it was -0.0227; in experiment [9], -0.289; in experiment [10] it was -0.146. For the same compound, the z-score in [2] was -0.522 (inactive); in [3], -0.221 (inactive); in experiment [4], -0.195 (inactive); in [6] it was -0.12 (inactive).
For the compound `COCCOC(=O)N1C(=O)[C@@]2(c3cc(C#CCNC(N)=O)ccc31)[C@H](c1ccccc1OCCO)N1[C@H](c3ccccc3)[C@H](c3ccccc3)OC(=O)[C@H]1[C@@H]2C(=O)N1CCCCCCC1`, the composite z-score is 1.49 in experiment [1]; 1.79 in [5]; 0.365 in experiment [7]; 0.911 in [8]; 1.11 in experiment [9]; -0.0121 in [10]. The z-score in experiment [2] was 0.221 (inactive); in experiment [3] it was 0.47 (inactive); in experiment [4], 2.37 (inactive); in [6], -0.515 (inactive).
In the case of `COC(=O)[C@@]1(Cc2ccc(OC)cc2)[C@@H]2[C@@H](CC(=O)[C@H]2CC(=O)C(=O)N(C)C)CN1C(=O)c1ccccc1`, the composite z-score in experiment [1] was 0.707; in experiment [5] it was 3.24; in experiment [7], 1.11; in experiment [8] it was -0.458; in [9] it was 1.01; in [10], 0.766. Further, the z-score in [2] is -0.0616 (inactive); in experiment [3], 1.61 (inactive); in experiment [4], 3.34 (inactive); in experiment [6] it was -0.163 (inactive).
With `[N-]=[N+]=NCc1ccccc1[C@H]1OC(c2ccc(OCCCO)cc2)=N[C@@]1(Cc1ccccc1N=[N+]=[N-])C(=O)N1CCOCC1`, the composite z-score in experiment [1] is 1.58; in experiment [5] it was 3.36; in experiment [7], -0.0133; in experiment [8], 0.123; in experiment [9], 1.11; in experiment [10], -0.0031. In addition, the z-score is -0.8 (inactive) in experiment [2], 1.23 (inactive) in experiment [3], 4.53 (inactive) in experiment [4] and 0.175 (inactive) in experiment [6].
Consider `CCOC(=O)C=C1C[C@@H](c2cccc([N+](=O)[O-])c2)O[C@@H](c2cccc([N+](=O)[O-])c2)O1`, for which the composite z-score in [1] came to 1.5; in experiment [5], 2.29; in experiment [7], 0.91; in experiment [8], 0.327; in [9] it was 1.12; in experiment [10] it was 0.246. The z-score is 1.07 (inactive) in [2], 1.8 (inactive) in experiment [3], 1.79 (inactive) in [4] and -0.239 (inactive) in [6].
